Among the data in PubChem BioAssay AID651640 (Broad Institute, 2012) are CPE inhibition values, retold here.

Screen size: about 350,000 compounds; about 6,000 (1.7%) were called active. Roughly 5% stayed inconclusive and do not appear here. Only a selection was taken, and actives are over-represented in it overall. A number with no mark means an inactive call. No stated cut-off is given here; in the data, active means CPE inhibition above about 20% (passing the limit was not always enough); inconclusive means no clear call, values can overlap the other calls; tested in BHK-21 cells.

The experiment can be described thus: protection of cells from dengue 2 killing – plate reader, single concentration, primary screen (AID 651640).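 Further: 0% = median of neutral control wells and 100% = median of positive control wells.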 The settings on record: DENV2-infected cells, cytopathic effect rescue, at 9.99 µM, active compounds read high.
As for `C[C@@H]1CN([C@H](C)CO)C(=O)c2cc(NS(C)(=O)=O)ccc2O[C@@H]1CN(C)S(C)(=O)=O`, the CPE inhibition was -0.244%.

Take `O=C(c1ccc(F)cc1)N1CC(=O)N2[C@H](CO)[C@H](c3ccc(-c4ccccc4F)cc3)[C@@H]2C1`: the CPE inhibition is 7.8%.

For the molecule `Cc1ccc(S(=O)(=O)N[C@H]2C=C[C@@H](CC(=O)NCCc3ccncc3)O[C@@H]2CO)cc1`, the CPE inhibition is -2.51%.

For the molecule `CC(C)C[C@@H](COCc1ccc(Cl)cc1)N1CCN(C(=O)c2ccc(Cl)cc2Cl)CCC1=O`, the CPE inhibition is -4.03%.

As to `C[C@@H]1CN([C@@H](C)CO)C(=O)c2cccc(NC(=O)CCCCCC(=O)Nc3ccccc3N)c2O[C@H]1CN(C)C(=O)Nc1ccccc1`, the CPE inhibition is 4.08%.

In the case of `CC(C)(C)[S@@](=O)N1Cc2cc(C(=O)N3CCOCC3)nc(-c3cccc(-c4ccc(C#N)cc4)c3)c2[C@H]1CCO`, the CPE inhibition was -2.86%.

Regarding `CO[C@H]1CN(C)C(=O)c2ccc(NC(=O)c3cccc(F)c3)cc2OC[C@H](C)N(CC2CC2)C[C@@H]1C`, the CPE inhibition is -4.07%. `CC(C)(C)[S@@](=O)N1Cc2cc(C(=O)N3CCCCC3)nc(-c3cccc(-c4cccc(C#N)c4)c3)c2[C@H]1CCO`: the CPE inhibition is -1%. As for `COc1ccc(NC(=O)Nc2ccc3c(c2)OC[C@@H](C)NC[C@@H](C)[C@H](OC)CN(C)C3=O)cc1`, the CPE inhibition is -3.84%. Turning to `C[C@H]1CCCCO[C@@H](CN(C)S(=O)(=O)c2cccs2)[C@@H](C)CN([C@@H](C)CO)C(=O)c2cc(NS(=O)(=O)c3ccc(Cl)cc3)ccc2O1`, the CPE inhibition was -0.143%. Under `COC(=O)C[C@@H]1C[C@H]2c3cc(NC(=O)CN(C)C)ccc3O[C@H]2[C@H](CO)O1` stands 1.76%; under `CCN(CC)S(=O)(=O)c1ccc(C)c(NC(=O)COc2ccc(Br)cc2Cl)c1`, 52.1% (active); under `O=C1O[C@@H](c2ccccc2)[C@@H](c2ccccc2)N2[C@@H](c3ccccc3OCCO)[C@]3(C(=O)Nc4ccccc43)[C@@H](C(=O)N3CCCCCCC3)[C@H]12`, 0.314%. As to `CO[C@@H]1CN(C)C(=O)c2cc(NS(=O)(=O)c3cn(C)cn3)ccc2OC[C@@H](C)NC[C@H]1C`, the CPE inhibition was -0.807%. Under `O=S(=O)(NC[C@H]1[C@H](c2ccccc2)[C@H](CO)N1CC1CC1)c1ccccc1` stands 16.5%; under `CC(=O)N1C[C@@H]2[C@H](c3ccccc31)[C@H](CO)N2Cc1ccc(Cl)cc1`, 16.8%. Regarding `O=C(NCC[C@H]1CC[C@H](NC(=O)C2CC2)[C@@H](CO)O1)c1ccc(F)cc1`, the CPE inhibition was -6.48%. `COc1ccc(S(=O)(=O)N(C)C[C@@H]2OCCCC[C@@H](C)Oc3ccc(NC(=O)c4ccccc4)cc3C(=O)N([C@@H](C)CO)C[C@H]2C)cc1`: the CPE inhibition is 53.6% (active). Take `COC(=O)[C@H]1C[C@H](OC(=O)NCc2ccccc2)[C@@]2(O)CN(S(=O)(=O)c3ccc(C)cc3)CC2[C@H]1C(=O)OC` (some centres not stated): the CPE inhibition is 11.6%. `C[C@@H]1CN([C@H](C)CO)C(=O)Cc2cc(NC(=O)C3CC3)ccc2O[C@H]1CN(C)Cc1ccc(Cl)c(Cl)c1`: the CPE inhibition was -2.59%. In the case of `CN1C(=O)c2cc(NC(=O)C3CC3)ccc2OC[C@@H]2O[C@@H](CC(=O)NCC3CCCCC3)CC[C@@H]21`, the CPE inhibition was -7.29%. The figure for `O=C(C[C@H]1CC[C@@H]2[C@H](COC[C@@H](O)CN2C(=O)Nc2cccc(F)c2)O1)NCc1ccccc1F` is 0.633%; for `Cc1ccc(CN2CCCOCCS2(=O)=O)cc1` it is 40.2% (active); for `O=C(C1CCCCC1)N1CC(=O)N2[C@H](CO)[C@H](c3ccc(Br)cc3)[C@H]2C1` it is -9.75%. The figure for `CCc1ccc(OC(C)C(=O)Nc2ccc(S(=O)(=O)Nc3cc(C)on3)cc2)cc1` (configuration not stated) is 2.4%; for `CCS(=O)(=O)N1[C@H](CO)[C@@H](c2ccccc2)C12CN(C(=O)C1CCC1)C2` it is -6.37%; for `C/C=C/c1ccc2c(c1)O[C@H](CN(C)C(C)=O)[C@H](C)CN([C@H](C)CO)S2(=O)=O` it is -7.9%. In the case of `O=C(O)c1ccc(N/N=C/c2cn(-c3ccccc3)nc2-c2cccs2)cc1`, the CPE inhibition was -1.67%. In the case of `C/C=C/c1ccc2c(c1)O[C@H](CN(C)C(=O)c1ccc3c(c1)OCO3)[C@@H](C)CN([C@H](C)CO)S2(=O)=O`, the CPE inhibition was 19.1%.

Regarding `O=C(C[C@@H]1CC[C@@H]2[C@H](COC[C@H](O)CN2S(=O)(=O)c2ccc(Cl)cc2)O1)N[C@@H]1CCN(Cc2ccccc2)C1`, the CPE inhibition is 3.99%. With `C[C@H](CO)N1C[C@H](C)[C@@H](CN(C)Cc2ccccn2)Oc2ncc(C3=CCCC3)cc2C1=O`, the CPE inhibition is 49.6% (active). Take `CCS(=O)(=O)N1CC2(CN(Cc3cc(F)ccc3F)[C@@H](CO)c3c2c2ccc(OC)cc2n3C)C1`: the CPE inhibition is -8.85%.

Turning to `CCCCN(C(C)=O)c1ccc2c(c1)C1CC2CCN1Cc1ccccc1` (configuration not stated), the CPE inhibition was 42.3% (active). `Cc1ccccc1OCCC(=O)OCC(=O)NCCc1ccc(S(N)(=O)=O)cc1`: the CPE inhibition is 47.5% (active). Consider `O=C(C[C@@H]1C[C@@H]2c3cc(NC(=O)CC4CC4)ccc3O[C@@H]2[C@@H](CO)O1)NCCN1CCCCC1`, for which the CPE inhibition was 1.09%. Under `CCOC(=O)N1CCN(Cc2nc3cc(NC(C)=O)ccc3n2C)CC1` stands -3.68%.

On to `C[C@H](CO)N1C[C@H](C)[C@@H](CN(C)C(=O)Nc2ccnc(N3CCOCC3)c2)OCc2ccccc2-c2c(n(C)c3ccccc23)C1=O`, for which the CPE inhibition is -11.2%. Regarding `O=C(C[C@@H]1CC[C@@H]2[C@H](COC[C@H](O)CN2Cc2ccc(F)cc2)O1)NCc1ccncn1`, the CPE inhibition is 19.2%. In the case of `CCc1nc2c(OCCOc3ccccc3)cccn2c1N(C)C(=O)c1ccc(OC)cc1`, the CPE inhibition was -6.78%. The figure for `Cc1noc(C)c1S(=O)(=O)Nc1ccc2c(c1)C(=O)N([C@@H](C)CO)C[C@@H](C)[C@H](CN(C)Cc1ccc(-c3ccccc3)cc1)O2` is 35.7% (active); for `C[C@@H]1CCCCO[C@H](CN(C)C(=O)Nc2ccc(C(F)(F)F)cc2)[C@H](C)CN([C@H](C)CO)C(=O)c2cc(NC(=O)Nc3ccc(C(F)(F)F)cc3)ccc2O1` it is 2.81%; for `Cc1ccc(S(=O)(=O)Nc2cccc3c2O[C@H](CN(C)CC2CCCCC2)[C@H](C)CN([C@H](C)CO)C3=O)cc1` it is -0.201%.
